Measurements from the supplement of paper PMC10849652.
The full data set covers some 7,900 targets. This sample favours those with a hit. About 0.6% of all pairs of compound and target were hits. Values without a mark were called inactive.

Chain of UniProt A4D2B0 (A4D2B0 whole entry, looked up): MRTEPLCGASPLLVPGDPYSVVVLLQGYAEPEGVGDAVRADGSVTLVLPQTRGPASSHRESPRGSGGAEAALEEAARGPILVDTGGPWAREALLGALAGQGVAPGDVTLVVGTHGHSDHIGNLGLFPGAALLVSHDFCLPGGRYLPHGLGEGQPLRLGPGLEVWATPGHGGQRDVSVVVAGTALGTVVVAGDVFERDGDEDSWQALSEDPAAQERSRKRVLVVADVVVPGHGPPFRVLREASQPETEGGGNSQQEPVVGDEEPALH
Chain of UniProt P43361 (P43361 whole entry, looked up): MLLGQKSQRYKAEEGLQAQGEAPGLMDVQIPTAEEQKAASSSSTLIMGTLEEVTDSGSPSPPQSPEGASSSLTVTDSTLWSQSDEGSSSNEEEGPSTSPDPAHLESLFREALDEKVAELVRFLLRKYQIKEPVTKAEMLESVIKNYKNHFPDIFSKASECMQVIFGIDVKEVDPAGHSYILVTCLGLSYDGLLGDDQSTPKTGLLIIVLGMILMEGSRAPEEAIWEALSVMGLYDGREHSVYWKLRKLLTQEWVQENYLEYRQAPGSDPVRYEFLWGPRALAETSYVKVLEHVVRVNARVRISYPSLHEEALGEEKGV
Chain of UniProt Q9NQX7 (Q9NQX7 whole entry, looked up): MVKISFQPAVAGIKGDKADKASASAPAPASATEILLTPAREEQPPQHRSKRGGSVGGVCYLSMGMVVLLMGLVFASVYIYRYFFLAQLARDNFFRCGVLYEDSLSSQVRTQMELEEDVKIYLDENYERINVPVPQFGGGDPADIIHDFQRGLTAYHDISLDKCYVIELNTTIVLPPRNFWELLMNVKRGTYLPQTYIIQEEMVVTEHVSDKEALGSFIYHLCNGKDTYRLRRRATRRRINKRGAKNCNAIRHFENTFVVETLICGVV
Chain of UniProt Q6NUT3 (Q6NUT3 whole entry, looked up): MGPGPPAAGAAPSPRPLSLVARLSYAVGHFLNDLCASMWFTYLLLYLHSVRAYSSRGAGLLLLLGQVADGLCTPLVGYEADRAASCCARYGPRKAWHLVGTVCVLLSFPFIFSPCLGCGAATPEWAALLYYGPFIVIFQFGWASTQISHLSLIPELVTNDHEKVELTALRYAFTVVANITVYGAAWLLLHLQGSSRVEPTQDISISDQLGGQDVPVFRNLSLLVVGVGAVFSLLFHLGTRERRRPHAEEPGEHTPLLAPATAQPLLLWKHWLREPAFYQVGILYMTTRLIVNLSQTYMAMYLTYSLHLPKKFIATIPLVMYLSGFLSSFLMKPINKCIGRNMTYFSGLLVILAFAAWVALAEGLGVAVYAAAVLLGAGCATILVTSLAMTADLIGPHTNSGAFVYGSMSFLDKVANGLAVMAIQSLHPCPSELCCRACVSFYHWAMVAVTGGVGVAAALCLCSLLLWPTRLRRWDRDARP
Chain of UniProt Q32MZ4 (Q32MZ4 whole entry, looked up): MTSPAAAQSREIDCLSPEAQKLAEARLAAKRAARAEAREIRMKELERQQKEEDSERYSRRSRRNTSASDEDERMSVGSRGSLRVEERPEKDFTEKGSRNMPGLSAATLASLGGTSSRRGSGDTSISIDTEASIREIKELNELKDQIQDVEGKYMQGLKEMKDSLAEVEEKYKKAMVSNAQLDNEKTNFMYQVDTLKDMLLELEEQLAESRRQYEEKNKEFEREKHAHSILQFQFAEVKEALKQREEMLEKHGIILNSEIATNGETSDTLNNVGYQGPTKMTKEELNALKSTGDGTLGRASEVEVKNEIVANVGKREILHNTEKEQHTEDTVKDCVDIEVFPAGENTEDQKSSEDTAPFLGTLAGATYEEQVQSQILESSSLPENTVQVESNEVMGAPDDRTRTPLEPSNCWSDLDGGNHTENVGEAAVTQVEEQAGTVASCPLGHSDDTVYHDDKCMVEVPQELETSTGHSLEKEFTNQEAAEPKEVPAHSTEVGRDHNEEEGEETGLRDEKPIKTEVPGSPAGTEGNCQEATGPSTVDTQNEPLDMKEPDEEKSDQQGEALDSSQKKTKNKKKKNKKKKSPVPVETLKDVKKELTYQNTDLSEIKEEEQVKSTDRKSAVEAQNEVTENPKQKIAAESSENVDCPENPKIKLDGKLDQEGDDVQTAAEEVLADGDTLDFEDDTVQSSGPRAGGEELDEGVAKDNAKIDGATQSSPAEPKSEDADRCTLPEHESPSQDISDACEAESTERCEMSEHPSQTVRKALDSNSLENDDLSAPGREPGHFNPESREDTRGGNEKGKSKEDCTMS
Chain of UniProt Q86X29 (Q86X29 whole entry, looked up): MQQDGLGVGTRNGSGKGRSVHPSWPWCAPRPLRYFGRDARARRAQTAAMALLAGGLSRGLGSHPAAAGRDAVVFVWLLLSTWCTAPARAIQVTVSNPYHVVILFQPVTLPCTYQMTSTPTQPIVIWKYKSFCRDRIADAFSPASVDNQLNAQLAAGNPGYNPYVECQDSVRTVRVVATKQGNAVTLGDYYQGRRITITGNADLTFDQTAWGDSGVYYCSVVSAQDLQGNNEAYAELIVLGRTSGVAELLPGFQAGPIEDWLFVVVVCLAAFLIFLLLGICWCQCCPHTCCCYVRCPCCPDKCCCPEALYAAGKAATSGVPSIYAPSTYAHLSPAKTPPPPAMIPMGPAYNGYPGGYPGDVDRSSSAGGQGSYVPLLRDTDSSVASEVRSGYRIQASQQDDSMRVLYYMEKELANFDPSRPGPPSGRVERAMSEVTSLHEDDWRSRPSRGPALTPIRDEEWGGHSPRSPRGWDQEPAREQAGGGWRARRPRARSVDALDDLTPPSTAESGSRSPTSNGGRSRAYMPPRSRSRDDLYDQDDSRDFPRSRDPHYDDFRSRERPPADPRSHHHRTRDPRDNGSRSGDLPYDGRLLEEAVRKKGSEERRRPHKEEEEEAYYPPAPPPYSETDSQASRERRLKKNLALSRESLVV
Chain of UniProt O95819 (O95819 whole entry, looked up): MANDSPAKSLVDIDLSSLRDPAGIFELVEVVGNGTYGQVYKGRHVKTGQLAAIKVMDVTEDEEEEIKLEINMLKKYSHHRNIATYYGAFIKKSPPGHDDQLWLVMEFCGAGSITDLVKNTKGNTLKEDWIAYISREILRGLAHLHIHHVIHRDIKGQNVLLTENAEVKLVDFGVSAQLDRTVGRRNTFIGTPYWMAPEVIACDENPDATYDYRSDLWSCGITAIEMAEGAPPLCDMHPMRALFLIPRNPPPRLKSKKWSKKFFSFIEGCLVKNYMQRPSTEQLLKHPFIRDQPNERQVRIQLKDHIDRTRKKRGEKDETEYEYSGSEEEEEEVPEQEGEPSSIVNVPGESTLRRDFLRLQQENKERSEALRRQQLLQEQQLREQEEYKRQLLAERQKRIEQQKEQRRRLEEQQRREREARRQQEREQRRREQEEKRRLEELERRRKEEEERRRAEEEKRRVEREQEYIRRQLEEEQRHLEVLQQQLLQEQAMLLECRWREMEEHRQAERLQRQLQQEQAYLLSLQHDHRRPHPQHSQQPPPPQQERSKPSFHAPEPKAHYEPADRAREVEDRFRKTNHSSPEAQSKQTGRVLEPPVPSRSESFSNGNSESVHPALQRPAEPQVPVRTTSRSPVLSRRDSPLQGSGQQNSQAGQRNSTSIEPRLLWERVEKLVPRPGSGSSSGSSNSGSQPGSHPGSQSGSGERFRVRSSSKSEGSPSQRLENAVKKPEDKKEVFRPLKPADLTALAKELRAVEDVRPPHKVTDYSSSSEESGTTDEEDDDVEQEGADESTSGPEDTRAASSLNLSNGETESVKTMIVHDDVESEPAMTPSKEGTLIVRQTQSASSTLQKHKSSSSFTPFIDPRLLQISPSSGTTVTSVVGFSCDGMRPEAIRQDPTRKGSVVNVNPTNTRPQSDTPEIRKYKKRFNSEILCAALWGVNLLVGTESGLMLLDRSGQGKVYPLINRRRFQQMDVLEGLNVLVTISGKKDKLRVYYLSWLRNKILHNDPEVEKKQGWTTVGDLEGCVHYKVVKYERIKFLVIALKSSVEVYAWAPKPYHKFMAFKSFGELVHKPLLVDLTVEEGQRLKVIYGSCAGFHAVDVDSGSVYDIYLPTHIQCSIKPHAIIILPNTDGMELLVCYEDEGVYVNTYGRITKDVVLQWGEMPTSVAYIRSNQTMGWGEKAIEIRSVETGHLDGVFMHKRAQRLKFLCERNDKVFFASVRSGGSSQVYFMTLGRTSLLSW
Chain of UniProt Q8NHS3 (Q8NHS3 whole entry, looked up): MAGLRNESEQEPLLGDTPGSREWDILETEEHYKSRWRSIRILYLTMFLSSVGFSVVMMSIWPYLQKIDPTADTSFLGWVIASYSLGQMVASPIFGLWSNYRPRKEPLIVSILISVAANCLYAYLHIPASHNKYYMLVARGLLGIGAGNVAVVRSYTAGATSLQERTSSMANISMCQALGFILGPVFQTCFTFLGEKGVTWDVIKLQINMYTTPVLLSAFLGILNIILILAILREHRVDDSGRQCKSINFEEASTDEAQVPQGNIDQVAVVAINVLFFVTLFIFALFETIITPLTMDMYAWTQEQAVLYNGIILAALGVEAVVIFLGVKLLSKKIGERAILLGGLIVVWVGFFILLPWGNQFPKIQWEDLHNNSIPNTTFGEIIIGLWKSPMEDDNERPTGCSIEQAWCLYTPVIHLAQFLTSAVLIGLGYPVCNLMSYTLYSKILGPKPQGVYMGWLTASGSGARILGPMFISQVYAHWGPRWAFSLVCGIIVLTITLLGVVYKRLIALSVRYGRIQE
Chain of UniProt Q9BQD3 (Q9BQD3 whole entry, looked up): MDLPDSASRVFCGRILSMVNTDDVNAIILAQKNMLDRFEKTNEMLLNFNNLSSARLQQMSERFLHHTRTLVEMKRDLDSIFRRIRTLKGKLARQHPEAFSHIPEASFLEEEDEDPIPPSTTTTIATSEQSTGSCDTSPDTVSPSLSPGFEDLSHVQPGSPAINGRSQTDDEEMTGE
Chain of UniProt O15243 (O15243 whole entry, looked up): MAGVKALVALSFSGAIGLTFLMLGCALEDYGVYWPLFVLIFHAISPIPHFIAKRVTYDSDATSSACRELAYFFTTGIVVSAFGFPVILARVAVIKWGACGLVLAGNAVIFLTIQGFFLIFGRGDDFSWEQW
Chain of UniProt Q52LA3 (Q52LA3 whole entry, looked up): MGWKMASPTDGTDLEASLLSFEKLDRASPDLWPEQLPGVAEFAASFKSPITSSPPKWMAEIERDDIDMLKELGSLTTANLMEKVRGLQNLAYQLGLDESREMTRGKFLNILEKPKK

What follows are targets tested with C[C@H](Nc1ncnc2nc[nH]c12)c1cc2cccc(Cl)c2c(=O)n1-c1ccccc1 [duvelisib] (assay: log2 fold change, soluble protein after heating vs DMSO (PISA); higher = thermal stabilisation; K562 cells, 10 uM, 30 min; active = over 0.2 and 3.5 SD of the protein, either way, in both replicates (recomputed)).
Outline: (§1)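 K562 cells at 2×10^6 cells/mL were treated with 10 μM compound for 30 min. Aliquots were heated for 3 min across 48°C-58°C, pooled, and extracted in PBS with 0.5% NP-40 at 4°C; soluble protein was the supernatant after 21,000xg for 90 min. Soluble protein was quantified by TMTpro 16plex LC-MS/MS with channel sums equalised, and reported as log2 fold change in thermal stability against DMSO controls, with values from duplicates.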
LAMP2 isoform 2 (UniProt P13473) was tested, and the log2 fold change was 0.344 (active).
With MFSD8 (UniProt Q8NHS3) the log2 fold change was -0.108.
Target IGFBP6 (UniProt P24592) has a log2 fold change of 0.063.
MAP2K5 (UniProt Q13163) was tested, and the log2 fold change was -0.049.
MFAP3 (UniProt P55082) was tested, and the log2 fold change was 0.083.
Target LEPROT (UniProt O15243) has a log2 fold change of 0.045.
Work on MAP4K4 isoform 6 (UniProt O95819) yielded a log2 fold change of -0.152.
MAGED1 isoform 2 (UniProt Q9Y5V3) gave a log2 fold change of 0.05.
For MED29 (UniProt Q9NX70), the log2 fold change was -0.025.
ITM2C (UniProt Q9NQX7) was tested, and the log2 fold change was -0.034.
With LRRCC1 (UniProt Q9C099) the log2 fold change was 0.09.
LIN52 (UniProt Q52LA3) was tested, and the log2 fold change was -0.087.
IKZF1 (UniProt R9R4D9) was tested, and the log2 fold change was 0.042.
LMBRD1 (UniProt Q9NUN5) showed a log2 fold change of -0.037.
KXD1 (UniProt Q9BQD3) gave a log2 fold change of 0.067.
With LRRFIP1 isoform 4 (UniProt Q32MZ4) the log2 fold change was 0.025.
MBLAC1 (UniProt A4D2B0) showed a log2 fold change of 0.019.
MFSD12 isoform 3 (UniProt Q6NUT3) was tested, and the log2 fold change was 0.109.
LSR isoform 3 (UniProt Q86X29) showed a log2 fold change of 0.179.
Target MAGEA8 (UniProt P43361) has a log2 fold change of -0.082.

What follows are targets tested with Cc1cc(Nc2cc(CN3CCOCC3)c3nc(C)c(Cc4ccc(Cl)cc4F)n3n2)n[nH]1 [gandotinib] in the same assay as above.
Outline: as §1
For MCOLN3 (UniProt Q8TDD5), the log2 fold change was 0.022.
With LAMP2 isoform 2 (UniProt P13473) the log2 fold change was 0.066.
Target MFSD8 (UniProt Q8NHS3) has a log2 fold change of -0.018.
With KMT5A (UniProt Q9NQR1) the log2 fold change was 0.038.
LAPTM4B (UniProt Q86VI4) showed a log2 fold change of 0.
For LEPROT (UniProt O15243), the log2 fold change was 0.081.
MGRN1 isoform 2 (UniProt O60291) was tested, and the log2 fold change was 0.06.
ITM2C (UniProt Q9NQX7) was tested, and the log2 fold change was 0.083.
In the case of IKZF1 (UniProt R9R4D9), the log2 fold change was 0.244.
KIZ (UniProt Q2M2Z5) showed a log2 fold change of 0.063.
Work on MAP4K5 (UniProt Q9Y4K4) yielded a log2 fold change of -0.067.
MFSD1 isoform 6 (UniProt Q9H3U5) gave a log2 fold change of -0.077.
LMBRD1 (UniProt Q9NUN5) was tested, and the log2 fold change was -0.137.
Target MAPK7 (UniProt Q13164) has a log2 fold change of 0.304.
Target KXD1 (UniProt Q9BQD3) has a log2 fold change of -0.156.
Target LRRFIP1 isoform 4 (UniProt Q32MZ4) has a log2 fold change of 0.548.
With MBLAC1 (UniProt A4D2B0) the log2 fold change was -0.056.
MFSD12 isoform 3 (UniProt Q6NUT3) gave a log2 fold change of -0.122.
Target MAPK11 (UniProt Q15759) has a log2 fold change of -0.083.
With MAGEA8 (UniProt P43361) the log2 fold change was -0.472 (active).

These targets were tested with Cc1cc(Nc2cc(N3CCN(C)CC3)nc(Sc3ccc(NC(=O)C4CC4)cc3)n2)n[nH]1 [tozasertib] in the same assay as above.
Outline: as §1
MCOLN3 (UniProt Q8TDD5) showed a log2 fold change of -0.112.
For LAMP2 isoform 2 (UniProt P13473), the log2 fold change was -0.071.
Target IKZF1 isoform 2 (UniProt Q13422) has a log2 fold change of 0.055.
MFSD8 (UniProt Q8NHS3) gave a log2 fold change of 0.055.
MFAP3 (UniProt P55082) showed a log2 fold change of 0.009.
MAP4K2 (UniProt Q12851) showed a log2 fold change of 0.158.
Work on LEPROT (UniProt O15243) yielded a log2 fold change of 0.003.
MAP4K4 isoform 6 (UniProt O95819) showed a log2 fold change of -0.132.
MGRN1 isoform 2 (UniProt O60291) gave a log2 fold change of -0.136.
LRRCC1 (UniProt Q9C099) was tested, and the log2 fold change was 0.006.
Target IKZF1 (UniProt R9R4D9) has a log2 fold change of -0.066.
MAP4K5 (UniProt Q9Y4K4) was tested, and the log2 fold change was -0.088.
MAPRE3 isoform 2 (UniProt Q9UPY8) was tested, and the log2 fold change was -0.264.
Work on MFSD1 isoform 6 (UniProt Q9H3U5) yielded a log2 fold change of 0.041.
With LMBRD1 (UniProt Q9NUN5) the log2 fold change was -0.083.
Work on KXD1 (UniProt Q9BQD3) yielded a log2 fold change of -0.046.
LMNA isoform 2 (UniProt P02545) gave a log2 fold change of 0.357.
Target MFSD12 isoform 3 (UniProt Q6NUT3) has a log2 fold change of 0.063.
Work on MAPK11 (UniProt Q15759) yielded a log2 fold change of 0.268.
Target LSR isoform 3 (UniProt Q86X29) has a log2 fold change of -0.324.
ING5 (UniProt Q8WYH8) was tested, and the log2 fold change was -0.079.
Target MAGEA8 (UniProt P43361) has a log2 fold change of -0.007.

These targets were tested with Cc1cc(SCc2sc(-c3ccc(C(F)(F)F)cc3)nc2C)ccc1OCC(=O)O in the same assay as above.
Outline: as §1
For LAMP2 isoform 2 (UniProt P13473), the log2 fold change was 0.011.
With MFSD8 (UniProt Q8NHS3) the log2 fold change was -0.015.
IGFBP6 (UniProt P24592) showed a log2 fold change of 0.14.
Target MAP2K5 (UniProt Q13163) has a log2 fold change of -0.171.
MFAP3 (UniProt P55082) gave a log2 fold change of 0.003.
For LEPROT (UniProt O15243), the log2 fold change was -0.026.
In the case of MAP4K4 isoform 6 (UniProt O95819), the log2 fold change was -0.025.
With MAGED1 isoform 2 (UniProt Q9Y5V3) the log2 fold change was -0.008.
In the case of MED29 (UniProt Q9NX70), the log2 fold change was 0.171.
ITM2C (UniProt Q9NQX7) gave a log2 fold change of 0.011.
Work on LRRCC1 (UniProt Q9C099) yielded a log2 fold change of 0.013.
Target LIN52 (UniProt Q52LA3) has a log2 fold change of -0.059.
Target IKZF1 (UniProt R9R4D9) has a log2 fold change of -0.12.
In the case of LMBRD1 (UniProt Q9NUN5), the log2 fold change was -0.031.
Target KXD1 (UniProt Q9BQD3) has a log2 fold change of 0.012.
In the case of LRRFIP1 isoform 4 (UniProt Q32MZ4), the log2 fold change was -0.025.
For MBLAC1 (UniProt A4D2B0), the log2 fold change was -0.017.
MFSD12 isoform 3 (UniProt Q6NUT3) was tested, and the log2 fold change was 0.065.
Target LSR isoform 3 (UniProt Q86X29) has a log2 fold change of -0.118.
With MAGEA8 (UniProt P43361) the log2 fold change was -0.002.
